Source: the supplement of paper PMC8285479
Counter-ions that a name gives are not always drawn. ± gives the standard deviation of the averaged measurements. In all, about 1,900 compounds were measured (“normalised cell viability (NPI; 0 = phenylarsine oxide control, 1 = DMSO control)”: median about 1, lowest 2% from about 0.039 on). For the sample, the lowest values were picked, then their nearest neighbours and some compounds at random.

Test system: NCI-H1944
Experiment: normalised cell viability (NPI; 0 = phenylarsine oxide control, 1 = DMSO control) (fraction of DMSO control); NCI-H1944 is a non-small cell lung cancer line; higher = more viable cells (less compound toxicity)
Settings: 6 days
[1] = glucocorticoid arm: hydrocortisone 2.75 uM co-treatment, compound 1 µM
[2] = glucocorticoid arm: hydrocortisone 2.75 uM co-treatment, compound 5 µM
[3] = glucocorticoid arm: hydrocortisone 2.75 uM pre-treated 2 days and continued, compound 1 µM
[4] = glucocorticoid arm: hydrocortisone 2.75 uM pre-treated 2 days and continued, compound 5 µM
[5] = glucocorticoid arm: vehicle, compound 1 µM
[6] = glucocorticoid arm: vehicle, compound 5 µM
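Also: CTB read-out in 384-well plates, triplicate wells, NPI normalised per plate against 1 µM phenylarsine oxide (0) and 0.1% DMSO (1) controls.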

Row | SMILES | normalised cell viability [1] | normalised cell viability [2] | normalised cell viability [3] | normalised cell viability [4] | normalised cell viability [5] | normalised cell viability [6]
1 | CN=c1nc(-c2ccccc2)n(-c2ccccc2)s1 | 1.003 ± 0.0058 | 1.04 ± 0.031 | 0.832 ± 0.33 | 1.02 ± 0.01 | 1.01 | 1.017 ± 0.0058
2 | O=C1Nc2ccc(I)cc2C1=Cc1cc(Br)c(O)c(Br)c1 | 1.047 ± 0.0058 | 1.113 ± 0.0058 | 1.04 ± 0.01 | 1.08 ± 0.021 | 1.02 ± 0.01 | 1.043 ± 0.0058
3 | Cc1nc(N=Nc2cc([N+](=O)[O-])ccc2Cl)c(COP(=O)(O)O)c(C=O)c1O [MRS 2211 sodium salt hydrate] | 1.003 ± 0.0061 | 1.023 ± 0.0058 | 0.9933 ± 0.0099 | 0.995 ± 0.036 | 1.01 ± 0.013 | 1.006 ± 0.0075
4 | Cc1c2oc3c(C)ccc(C(=O)N[C@@H]4C(=O)N[C@H](C(C)C)C(=O)N5CCC[C@H]5C(=O)N(C)CC(=O)N(C)[C@@H](C(C)C)C(=O)O[C@@H]4C)c3nc-2c(C(=O)N[C@@H]2C(=O)N[C@H](C(C)C)C(=O)N3CCC[C@H]3C(=O)N(C)CC(=O)N(C)[C@@H](C(C)C)C(=O)O[C@@H]2C)c(N)c1=O [Dactinomycin] | 0.0161 ± 0.0015 | 0.0688 ± 0.0039 | 0.0397 ± 0.0056 | 0.183 ± 0.016 | 0.0046 ± 0.00021 | 0.0187 ± 0.0011
5 | COc1cc2c(cc1OC)-c1c/c(=N\c3c(C)cc(C)cc3C)n(C)c(=O)n1CC2 [Trequinsin hydrochloride] | 1.03 ± 0.015 | 1.02 ± 0.022 | 0.908 ± 0.2 | 1.033 ± 0.0058 | 1.023 ± 0.0058 | 1.05 ± 0.035
6 | CC(Cc1ccccc1)Nc1ncnc2c1ncn2C1OC(CO)C(O)C1O (stereo not drawn) [R(-)-N6-(2-Phenylisopropyl)adenosine] | 0.998 ± 0.002 | 1.01 ± 0.018 | 0.9997 ± 0.0096 | 1.03 ± 0.031 | 1.013 ± 0.0058 | 1.02 ± 0.017
7 | CC(=O)NC(C(=O)O)C(C)(C)SN=O (stereo not drawn) [S-Nitroso-N-acetylpenicillamine] | 0.998 ± 0.014 | 1 ± 0.026 | 1.01 ± 0.011 | 0.987 ± 0.023 | 0.9937 ± 0.0011 | 0.9943 ± 0.0055
8 | O=C1c2c(O)cc(O)cc2O[C@H](c2ccc(O)c(O)c2)[C@H]1O (racemic) [(±)-Taxifolin] | 1.01 ± 0.013 | 0.995 ± 0.0078 | 1.02 ± 0.035 | 1.01 ± 0.012 | 1.017 ± 0.0058 | 1.017 ± 0.0058
9 | CO[C@@]12[C@H](COC(N)=O)C3=C(C(=O)C(C)=C(N)C3=O)N1C[C@@H]1N[C@@H]12 [Mitomycin; Mitomycin C] | 1 ± 0.013 | 0.00117 ± 0.0012 | 1.017 ± 0.0058 | 0.0028 ± 0.00069 | 0.9803 ± 0.0055 | 0.000408 ± 0.00038
10 | O=C1c2c(O)ccc(O)c2C(=O)c2c(NCCNCCO)ccc(NCCNCCO)c21 [Mitoxantrone dihydrochloride] | 0.00888 ± 0.0019 | 0.00352 ± 0.00052 | 0.145 ± 0.013 | 0.155 ± 0.0095 | 0.00324 ± 0.00091 | 0.00617 ± 0.003
11 | O=C1c2c(O)ccc(O)c2C(=O)c2c(NCCNCCO)ccc(NCCNCCO)c21 [Mitoxantrone; Mitoxantrone dihydrochloride] | 0.181 ± 0.0045 | 0.00493 ± 0.00072 | 0.65 ± 0.012 | 0.0166 ± 0.0015 | 0.0328 ± 0.004 | 0.00403 ± 0.00087
12 | O=C1c2ccccc2C(=O)c2c(NCCc3ccc(O)cc3)ccc(NCCc3ccc(O)cc3)c21 | 1.01 ± 0.012 | 1.02 ± 0.038 | 1.01 ± 0.012 | 1.012 ± 0.0075 | 1.01 ± 0.0063 | 1.022 ± 0.0098
13 | O=C(NCc1cccc(O)c1)Nc1nc(-c2ccncc2)cs1 | 0.994 ± 0.01 | 0.978 ± 0.021 | 1.01 ± 0.014 | 0.971 ± 0.035 | 0.984 ± 0.0069 | 0.816 ± 0.054
14 | C=C/C(C)=C/[C@@]1(C)SC(=O)C(C)=C1O [Thiolactomycin] | 0.992 ± 0.0056 | 0.961 ± 0.021 | 1 ± 0.026 | 0.848 ± 0.23 | 0.9883 ± 0.0015 | 0.998 ± 0.012
15 | C=CCN1CCc2c(cc(O)c(O)c2Cl)C(c2ccccc2)C1 (racemic) [(±)-Chloro-APB hydrobromide] | 0.9917 ± 0.0072 | 1.02 ± 0.01 | 0.989 ± 0.0061 | 1 ± 0.011 | 0.9943 ± 0.0021 | 0.99467 ± 0.00058
16 | N#C/C(=C\c1ccc(-c2cc(Cl)ccc2Cl)o1)C(=O)Nc1cccc2ncccc12 | 0.971 ± 0.01 | 0.978 ± 0.035 | 0.984 ± 0.018 | 0.991 ± 0.014 | 0.9887 ± 0.0078 | 0.989 ± 0.012
17 | O=C(/C=C/C#Cc1cccc(NS(=O)(=O)c2ccccc2)c1)NO [Oxamflatin] | 0.974 ± 0.015 | 0.599 ± 0.44 | 0.992 ± 0.019 | 0.901 ± 0.11 | 0.843 ± 0.17 | 0.509 ± 0.54
18 | COc1cccc(NC(=O)/C=C/c2ccc(Cl)cc2)c1 | 0.953 ± 0.015 | 0.884 ± 0.026 | 0.992 ± 0.029 | 0.941 ± 0.023 | 0.9757 ± 0.0093 | 0.9683 ± 0.0067
19 | O=C(/C=C/c1cccc(S(=O)(=O)Nc2ccccc2)c1)NO [Belinostat (PXD101)] | 0.9767 ± 0.0051 | 0.0174 ± 0.0036 | 1.02 | 0.114 ± 0.0036 | 0.575 ± 0.067 | 0.00153 ± 0.00067
20 | N[C@H](C(=O)O)[C@H]1C[C@@H]1C(=O)O [(2S,1'S,2'S)-2-(carboxycyclopropyl)glycine] | 0.99 ± 0.0046 | 0.979 ± 0.019 | 0.994 ± 0.0095 | 0.978 ± 0.015 | 0.9847 ± 0.0055 | 0.9883 ± 0.0097
21 | COC(=O)[C@]12CCC(C)(C)C[C@H]1[C@H]1C(=O)C=C3[C@@]4(C)C=C(C#N)C(=O)C(C)(C)[C@@H]4CC[C@@]3(C)[C@]1(C)CC2 [Bardoxolone Methyl] | 0.00114 ± 0.00058 | 1.08 ± 0.01 | 0.00366 ± 0.0014 | 1.1 ± 0.015 | 0.00138 ± 0.00077 | 0.858 ± 0.022
22 | N.N.N.N.N.N.N.N.N.N.N.N.N.N.O.O.[Cl-].[Cl-].[Cl-].[Cl-].[Cl-].[Cl-].[Ru+4].[Ru+5].[Ru+5] [Ruthenium red] | 0.991 ± 0.01 | 0.974 ± 0.021 | 1.01 ± 0.027 | 0.987 ± 0.023 | 0.995 ± 0.0052 | 0.973 ± 0.0087
23 | CC(C)(C)NCC(O)COc1cccc2[nH]c(=O)[nH]c12 (racemic) | 0.9973 ± 0.0023 | 0.974 ± 0.014 | 0.992 ± 0.015 | 0.988 ± 0.0076 | 0.9853 ± 0.0067 | 0.985 ± 0.0053
